Hits are enriched below; roughly 2.4% of the tested compounds scored in any of these assays.
M1 PAM = potentiates human M1 receptor response to acetylcholine; actives 0.088% (n = 360,000); P11229; activation, % at 3 µM; CHO-K1 hM1, Fluo-8 calcium fluorescence, ACh EC20; 0% = ACh EC20, 100% = maximal ACh; in the data active means activation above about 19%, passing the limit was not always enough
Target sequence (P11229 whole entry, looked up): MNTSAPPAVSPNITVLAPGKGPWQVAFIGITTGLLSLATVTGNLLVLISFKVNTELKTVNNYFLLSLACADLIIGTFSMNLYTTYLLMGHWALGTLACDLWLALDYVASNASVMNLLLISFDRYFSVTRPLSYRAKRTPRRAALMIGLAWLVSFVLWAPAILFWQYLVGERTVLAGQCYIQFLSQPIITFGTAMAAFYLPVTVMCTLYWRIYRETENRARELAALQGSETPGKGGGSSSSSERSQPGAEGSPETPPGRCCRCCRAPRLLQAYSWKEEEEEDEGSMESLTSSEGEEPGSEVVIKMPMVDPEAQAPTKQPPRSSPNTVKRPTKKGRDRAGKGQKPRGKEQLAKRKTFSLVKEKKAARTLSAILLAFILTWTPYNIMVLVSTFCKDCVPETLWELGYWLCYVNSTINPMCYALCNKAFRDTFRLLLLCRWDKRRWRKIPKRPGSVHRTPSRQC
CHO-K1 Ca antag = nonselective inhibitor or artifact in parental CHO-K1 cells. ATP-induced calcium, Fluo-8 fluorescence. inhibition, % at 3 µM. actives 0.6% (n = 360,000). AID 602250;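 active means inhibition above a per-plate cutoff, the plate's mean sample inhibition plus 3 SD, cut at about 24% in these data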
CHO-K1 Ca ag = nonselective activator or artifact in parental CHO-K1 cells | Fluo-8 calcium fluorescence; scaled to maximal ATP response, vehicle zero | actives 0.48% (n = 360,000) | activation, % at 3 µM; in the data active means activation above about 15%;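 further: untransfected CHO-K1 host cells lacking M1 receptor as counterscreen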
CHO-K1 Ca PAM = counter-screen for M1 PAMs: effect in parental CHO-K1 cells; ATP EC20, Fluo-8 calcium fluorescence; 0% at ATP EC20, 100% at ATP max; activation, % at 3 µM; actives 0.02% (n = 360,000); AID 602247;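 active means activation above the run cutoff, the mean activation of all test compounds plus 3 SD, cut at about 40% in these data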;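 further: peak over basal fluorescence ratio in a 140 s read after ATP addition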
M1 antag = antagonists of human M1 muscarinic receptor. P11229. CHO-K1 hM1, Fluo-8 calcium fluorescence, ACh EC80 antagonist. inhibition, % at 3 µM. actives 1.3% (n = 360,000). AID 588852;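 active means percent inhibition above its own plate's cutoff, namely the mean of that plate's compound wells plus 3 SD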;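 further: peak over basal fluorescence ratio during 140 s after agonist addition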
M1 ag = activates human CHRM1 receptor; AID 588814; P11229; activation, % at 3 µM; CHO-K1 hM1, Fluo-8 calcium fluorescence, agonist mode; 0% DMSO, 100% acetylcholine EC100; actives 0.33% (n = 360,000);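 active means activation above the run's mean compound activation plus 3 SD, cut at about 16% in these data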;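 further: peak over basal fluorescence ratio within a 140 s kinetic read after compound addition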
Hits are given with their value.

CC1CCCN(S(=O)(=O)c2ccc(C(=O)Nc3nnc(-c4ccccn4)o3)cc2)C1 (stereo not given) was read as M1 PAM inactive, CHO-K1 Ca antag inactive, CHO-K1 Ca ag inactive, CHO-K1 Ca PAM inactive, M1 antag inactive and M1 ag inactive.
`COc1ccc(CNCCS(=O)(=O)NN2CCOCC2)cc1` gave M1 PAM inactive, CHO-K1 Ca antag inactive, CHO-K1 Ca ag inactive, CHO-K1 Ca PAM inactive, M1 antag inactive and M1 ag inactive.
For CC(C)=CC(=O)N1CCC(n2nccc2NC(=O)CCc2ccccc2)CC1 the results were M1 PAM inactive, CHO-K1 Ca antag 40.0, CHO-K1 Ca ag inactive, CHO-K1 Ca PAM inactive, M1 antag inactive and M1 ag inactive.
For Cc1ccc(S(=O)(=O)N2C[C@H]3C(=O)C[C@@H]4C(=O)N(c5ccccc5)C(=O)[C@@H]4[C@@H]3C[C@H]2c2cccc(Cl)c2)cc1 the results were M1 PAM inactive, CHO-K1 Ca antag 31.0, CHO-K1 Ca ag inactive, CHO-K1 Ca PAM inactive, M1 antag inactive and M1 ag inactive.
CCc1ccc(Cn2ncc3c(C(=O)O)cc(C)nc32)cc1 was read as M1 PAM inactive, CHO-K1 Ca antag inactive, CHO-K1 Ca ag inactive, CHO-K1 Ca PAM inactive, M1 antag inactive and M1 ag inactive.
For O=c1[nH]ccc2c(O)cccc12 the results were M1 PAM inactive, CHO-K1 Ca antag inactive, CHO-K1 Ca ag inactive, CHO-K1 Ca PAM inactive, M1 antag inactive and M1 ag 27.
Cc1cccc(NS(=O)(=O)c2cc3c4c(c2)CC(=O)N4CCC3)c1C was read as M1 PAM inactive, CHO-K1 Ca antag inactive, CHO-K1 Ca ag inactive, CHO-K1 Ca PAM inactive, M1 antag inactive and M1 ag inactive.
`O=C(Nc1ccc(Oc2ccccc2)cc1)C1CCN(c2c3c(nc4ncnn24)CCC3)CC1` gave M1 PAM inactive, CHO-K1 Ca antag inactive, CHO-K1 Ca ag inactive, CHO-K1 Ca PAM inactive, M1 antag 36.1 and M1 ag inactive.
For CCOC(=O)C1CCCN(c2c(C(=O)c3ccccc3)cnc3ccc(OC)cc23)C1 (stereo not given) the results were M1 PAM inactive, CHO-K1 Ca antag inactive, CHO-K1 Ca ag inactive, CHO-K1 Ca PAM 61, M1 antag 51 and M1 ag 62.
C#CCNCCS(=O)(=O)N(Cc1ccc(Br)cc1)[C@@H](C)C(=O)O was read as M1 PAM inactive, CHO-K1 Ca antag inactive, CHO-K1 Ca ag inactive, CHO-K1 Ca PAM inactive, M1 antag inactive and M1 ag inactive.
`CN(C)CCNC(=O)c1cccc(S(=O)(=O)Nc2ccc(F)cc2)c1` gave M1 PAM inactive, CHO-K1 Ca antag inactive, CHO-K1 Ca ag inactive, CHO-K1 Ca PAM inactive, M1 antag inactive and M1 ag inactive.
For C[C@H](NC(=O)c1nc[nH]c1C(=O)NCC(=O)OCc1ccccc1)c1ccccc1 the results were M1 PAM inactive, CHO-K1 Ca antag inactive, CHO-K1 Ca ag inactive, CHO-K1 Ca PAM inactive, M1 antag 31 and M1 ag inactive.
Screening Cc1ccccc1C(=O)NNC(=O)c1ccc(Br)cc1 returned M1 PAM inactive, CHO-K1 Ca antag inactive, CHO-K1 Ca ag inactive, CHO-K1 Ca PAM inactive, M1 antag inactive and M1 ag inactive.
Screening Cc1ccc(S(=O)(=O)n2cnc3cc([N+](=O)[O-])ccc32)c(C)c1C returned M1 PAM inactive, CHO-K1 Ca antag 24.9, CHO-K1 Ca ag inactive, CHO-K1 Ca PAM inactive, M1 antag inactive and M1 ag inactive.
Cn1c(N)c(C(=O)COC(=O)c2ccccc2C(=O)c2ccc(Cl)c([N+](=O)[O-])c2)c(=O)n(C)c1=O was read as M1 PAM inactive, CHO-K1 Ca antag inactive, CHO-K1 Ca ag inactive, CHO-K1 Ca PAM inactive, M1 antag inactive and M1 ag inactive.
`CCOC(=O)c1ccc(S(=O)(=O)Nc2ccccc2-c2nnn(CC)n2)cc1` gave M1 PAM inactive, CHO-K1 Ca antag inactive, CHO-K1 Ca ag inactive, CHO-K1 Ca PAM inactive, M1 antag 47 and M1 ag inactive.
`CCOC(=O)C1CCN(S(=O)(=O)c2ccc(C)c(C)c2)CC1` gave M1 PAM inactive, CHO-K1 Ca antag inactive, CHO-K1 Ca ag 16.7, CHO-K1 Ca PAM inactive, M1 antag inactive and M1 ag inactive.
`COc1ccc(CC(=O)Nc2nc(C)cs2)cc1` gave M1 PAM inactive, CHO-K1 Ca antag inactive, CHO-K1 Ca ag 15.6, CHO-K1 Ca PAM inactive, M1 antag inactive and M1 ag inactive.

Compound activity from PubChem.
